# A number with no mark means an inactive call. Records with an inconclusive call do not appear. Where a call stands in place of a potency, no number is given. The source made the active and inactive calls. The call rests on the fitted dose curve.
# Tests used:
# [1] = target: Acetylcholinesterase (Homo sapiens) (UniProt P22303); experiment: Acetylcholinesterase (AChE) small molecule antagonists: colormetric cell-based qHTS assay (AID 1347395); further: nearly all actives have a fitted effect of over 30% in size
# How it was run: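 In this cell-based qHTS, attached SH-SY5Y cells were treated with test chemicals for 30 min, after which acetylthiocholine hydrolysis was followed by DTNB colour development over 90 min at 37 C.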
# [2] = target: Acetylcholinesterase (Homo sapiens) (UniProt P22303); experiment: Acetylcholinesterase (AChE) small molecule antagonists: enzyme-based qHTS assay (AID 1347397); conditions: Potency: AChE enzyme activity inhibition; outcome: AChE enzyme activity inhibition; further: nearly all actives have a fitted effect of over 55% in size
# How it was run: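 rhAChE 50 mU/mL (dispensed) + cpd or DMSO, 30 min RT; add DTNB/acetylthiocholine cocktail, 10 min RT; colorimetric thiocholine readout. qHTS, 1536-well format.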
# [3] = target: Acetylcholinesterase (Homo sapiens) (UniProt P22303); experiment: Acetylcholinesterase (AChE) small molecule antagonists: enzyme-based qHTS assay with human liver microsomes (AID 1347399); conditions: Potency: qHTS inhibition; outcome: qHTS inhibition; further: nearly all actives have a fitted effect of over 60% in size
# How it was run: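 Recombinant human AChE (50 mU/mL in the enzyme mix) and human liver microsomes (0.25 mg/mL final) were preincubated with compound and NADPH (0.25 mg/mL final) for 30 min at 37 C. Acetylthiocholine/DTNB was then added; thiocholine was read colorimetrically after 10 min at room temperature.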
# Potency means the concentration at half of the fitted maximal effect.
# Acetylcholinesterase (Homo sapiens), sequence (P22303 whole entry, looked up): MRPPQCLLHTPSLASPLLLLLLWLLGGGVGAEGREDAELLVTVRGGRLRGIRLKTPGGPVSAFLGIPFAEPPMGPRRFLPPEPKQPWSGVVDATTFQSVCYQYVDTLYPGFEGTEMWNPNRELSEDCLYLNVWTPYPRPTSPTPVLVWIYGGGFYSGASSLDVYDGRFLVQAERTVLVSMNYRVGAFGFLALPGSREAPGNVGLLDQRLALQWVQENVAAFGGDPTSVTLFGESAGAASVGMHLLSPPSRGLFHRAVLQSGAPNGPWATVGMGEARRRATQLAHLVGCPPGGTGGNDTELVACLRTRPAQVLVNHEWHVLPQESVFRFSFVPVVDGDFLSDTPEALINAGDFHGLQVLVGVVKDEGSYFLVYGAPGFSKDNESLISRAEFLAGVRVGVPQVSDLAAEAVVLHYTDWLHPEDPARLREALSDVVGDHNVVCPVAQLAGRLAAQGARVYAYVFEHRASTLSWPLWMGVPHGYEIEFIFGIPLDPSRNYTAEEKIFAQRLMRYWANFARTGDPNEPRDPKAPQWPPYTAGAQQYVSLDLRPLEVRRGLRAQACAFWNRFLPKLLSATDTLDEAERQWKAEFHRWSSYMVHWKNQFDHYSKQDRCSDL
compound,measurement,setting,value
Oc1cc2c(cc1O)[C@H]1c3ccc(O)c(O)c3OC[C@@]1(O)C2,Potency,[1],inactive
same,Potency,[2],inactive
same,Potency,[3],inactive
CN(C/C=C/c1ccccc1)Cc1cccc2ccccc12,outcome,[1],inactive
same,outcome,[2],inactive
same,outcome,[3],inactive
O=C1OC(=O)c2ccccc21,Potency,[1],inactive
same,Potency,[2],inactive
same,Potency,[3],inactive
CC(C)OC(=O)c1ccccc1C(=O)OC(C)C,Potency,[1],inactive
same,Potency,[2],inactive
same,Potency,[3],inactive
C1COC1,Potency,[1],inactive
same,Potency,[2],inactive
same,Potency,[3],inactive
CCO[Si](C)(C)OCC,Potency,[1],inactive
same,Potency,[2],inactive
same,Potency,[3],inactive
CC(=O)Nc1cc(S(=O)(=O)O)cc2cc(S(=O)(=O)O)c(N=Nc3ccccc3)c(O)c12,Potency,[1],inactive
same,Potency,[2],inactive
same,Potency,[3],inactive
NS(=O)(=O)c1cc2c(cc1C(F)(F)F)NC(Cc1ccccc1)NS2(=O)=O (centres undefined),Potency,[1],38.9 µM (active)
same,Potency,[2],inactive
same,Potency,[3],inactive
CNC(=O)c1ccccc1Sc1ccc2c(/C=C/c3ccccn3)n[nH]c2c1,Potency,[1],inactive
same,Potency,[2],inactive
same,Potency,[3],inactive
Nc1ccc([N+](=O)[O-])cc1O,Potency,[1],inactive
same,Potency,[2],inactive
same,Potency,[3],inactive
CCCCCCCCCCCCCCCCCC[N+](C)(C)C,Potency,[1],inactive
same,Potency,[2],63.5 µM (active)
same,Potency,[3],inactive
O=S(=O)(O)SSS(=O)(=O)O,Potency,[1],71 µM (active)
same,Potency,[2],71 µM (active)
same,Potency,[3],71 µM (active)
CCCC(=O)O[C@]1(C(=O)COC(=O)CC)CC[C@H]2[C@@H]3CCC4=CC(=O)CC[C@]4(C)[C@H]3[C@@H](O)C[C@@]21C,"activity, negative = inhibition",[1],0.0881% [at 23.6 µM]
same,"activity change, negative = inhibition",[2],0.139% [at 23.6 µM]
same,"activity change, negative = inhibition",[3],-1.51% [at 23.6 µM]
CC(C)c1ccc2c(c1)CC[C@H]1[C@](C)(CN)CCC[C@]21C,Potency,[1],inactive
same,Potency,[2],inactive
same,Potency,[3],inactive
Cc1cc(CCN2CCN(c3nsc4ccccc34)CC2)cc2c1NC(=O)CC2(C)C,outcome,[1],inactive
same,outcome,[2],inactive
same,outcome,[3],inactive
CC(O)CCCCn1c(=O)c2c(ncn2C)n(C)c1=O (centres undefined),Potency,[1],inactive
same,Potency,[2],inactive
same,Potency,[3],inactive
O=C1[C@H]2CCCC[C@H]2C(=O)N1CCCCN1CCN(c2nsc3ccccc23)CC1,Potency,[1],inactive
same,Potency,[2],inactive
same,Potency,[3],inactive
CCOC(=O)COc1ccc2c(c1)CC(NCC(O)c1cccc(Cl)c1)CC2 (centres undefined),Potency,[1],inactive
same,Potency,[2],inactive
same,Potency,[3],inactive
COc1cc(S(=O)(=O)O)c(C)cc1N=Nc1c(O)ccc2cc(S(=O)(=O)O)ccc12,Potency,[1],inactive
same,Potency,[2],inactive
same,Potency,[3],inactive
CN(C)CCN(C)CCO,Potency,[1],inactive
same,Potency,[2],inactive
same,Potency,[3],inactive
CC(C)(C)OC(=O)N1C[C@@H](F)C[C@H]1C(=O)O,Potency,[1],inactive
same,Potency,[2],inactive
same,Potency,[3],inactive
Cc1c(-c2ccccc2)oc2c(C(=O)OCCN3CCCCC3)cccc2c1=O,Potency,[1],inactive
same,Potency,[2],inactive
same,Potency,[3],inactive
CCc1nn(CCCN2CCN(c3cccc(Cl)c3)CC2)c(=O)n1CCOc1ccccc1,Potency,[1],inactive
same,Potency,[2],inactive
same,Potency,[3],inactive
O=S(=O)(O)c1ccc(N=Nc2c(O)ccc3ccccc23)cc1,Potency,[1],inactive
same,Potency,[2],inactive
same,Potency,[3],inactive
Cc1onc(-c2c(Cl)cccc2Cl)c1C(=O)Cl,Potency,[1],inactive
same,Potency,[2],inactive
same,Potency,[3],inactive
CN1C(=O)OC(C)(C)C1=O,Potency,[1],inactive
same,Potency,[2],inactive
same,Potency,[3],inactive
COc1c(C)c2c(c(O)c1C/C=C(\C)CCC(=O)O)C(=O)OC2,Potency,[1],inactive
same,Potency,[2],inactive
same,Potency,[3],inactive
NC(=O)c1ncn([C@@H]2O[C@H](CO)[C@@H](O)[C@H]2O)c1O,Potency,[1],inactive
same,Potency,[2],inactive
same,Potency,[3],inactive
CCN(CC)CCNc1ccc(CO)c2sc3ccccc3c(=O)c12,Potency,[1],inactive
same,Potency,[2],inactive
same,Potency,[3],inactive
CC(C)(C)c1ccc(-c2ccc(C(C)(C)C)cc2)cc1,Potency,[1],inactive
same,Potency,[2],inactive
same,Potency,[3],inactive
CCN(CC)C(=O)c1cc(S(=O)(=O)Cc2ccccc2)c(N2CCC(c3ccccc3)CC2)cc1N(CC)CCN(C)C,Potency,[1],inactive
same,Potency,[2],inactive
same,Potency,[3],inactive
O=C(CN1CCN(Cc2ccc3c(c2)OCO3)CC1)N1c2ccccc2Sc2ccccc21,Potency,[1],inactive
same,Potency,[2],inactive
same,Potency,[3],inactive
Cc1ccc(Cl)cc1Cl,Potency,[1],inactive
same,Potency,[2],inactive
same,Potency,[3],inactive
COc1cc(OC)nc(NC(=O)NS(=O)(=O)Nc2ccccc2C(=O)N(C)C)n1,Potency,[1],inactive
same,Potency,[2],inactive
same,Potency,[3],inactive
CN1CCCC(CC2c3ccccc3Sc3ccccc32)C1 (centres undefined),Potency,[1],inactive
same,Potency,[2],inactive
same,Potency,[3],inactive
C[Si](C)(C)C,Potency,[1],inactive
same,Potency,[2],inactive
same,Potency,[3],inactive
COc1c(N2C[C@@H]3CCCN[C@@H]3C2)c(F)cc2c(=O)c(C(=O)O)cn(C3CC3)c12,Potency,[1],inactive
same,Potency,[2],inactive
same,Potency,[3],inactive
CCN1CCN(C(=O)N[C@@H](C(=O)N[C@@H]2C(=O)N3C(C(=O)O)=C(CSc4nnnn4C)CS[C@H]23)c2ccc(O)cc2)C(=O)C1=O,Potency,[1],inactive
same,Potency,[2],inactive
same,Potency,[3],inactive

# Reference: PubChem BioAssay (Tox21)
